# Screening data from PubChem BioAssay.
# Gal4-VP16 FLuc: Gal4-VP16 reporter inhibition counter-screen; 3.5% of 310,000 active; Potency, µM (series often up to 53.6 µM), for the others: top-dose activity, negative = inhibition, most hits filed as inhibitors; Drosophila S2 Gal4-VP16 UAS-luciferase, luminescence, 20 h;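 note: Gal4-VP16 expression switched on by copper sulfate through the metallothionein promoter; potency is the fitted concentration of half-maximal effect; nearly all actives have a fitted effect of over 50% in size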
# CtBP-E1A blk: CtBP/E1A binding inhibition. 0.49% of 340,000 active. AlphaScreen GST-E1A/His-CtBP binding, 1536-well; stronger effect = lower value. activity change, % (test concentration not listed); in the data active = activity change below about -65%; inconclusive = mostly about -30% to -63%
#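 In 5 uL wells, 23 nL compound meets equimolar GST-E1A and His-CtBP (5X stock 125 nM each) for 2 h, 37 °C. Beads (5X, 50 ug/mL) then 1 h, 37 °C, dark.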
# RORgamma inh: inhibitors of mouse ROR gamma transcriptional activity. P51450. 5.4% of 310,000 active. AID 2551. Drosophila S2 Gal4-RORgamma UAS-luciferase reporter, 20 h. Potency, µM (highest dose often 53.6 µM), for the others: top-dose activity change, negative = inhibition, usual class: inhibitors; note: potency is the fitted concentration of half-maximal effect; nearly all actives have a fitted effect of over 60% in size
#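 Luminescence from a UAS-regulated Photinus luciferase reporter in stably transfected Drosophila Schneider cells is measured; decreased signal marks ROR gamma inhibition. Fusion expression is induced by 700 uM copper sulfate for 20 hr.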
# Six1-Eya2 blk: blocks human Six1 binding to Eya2 | AlphaScreen GST-Six1/His-Eya2 binding, biochemical; stronger effect = lower value | Q15475+O00167 | 0.56% of 360,000 active | activity change, % (test concentration not listed); in the data active = activity change below about -65%; inconclusive = mostly about -30% to -63%
# Target sequence (O00167 whole entry, looked up): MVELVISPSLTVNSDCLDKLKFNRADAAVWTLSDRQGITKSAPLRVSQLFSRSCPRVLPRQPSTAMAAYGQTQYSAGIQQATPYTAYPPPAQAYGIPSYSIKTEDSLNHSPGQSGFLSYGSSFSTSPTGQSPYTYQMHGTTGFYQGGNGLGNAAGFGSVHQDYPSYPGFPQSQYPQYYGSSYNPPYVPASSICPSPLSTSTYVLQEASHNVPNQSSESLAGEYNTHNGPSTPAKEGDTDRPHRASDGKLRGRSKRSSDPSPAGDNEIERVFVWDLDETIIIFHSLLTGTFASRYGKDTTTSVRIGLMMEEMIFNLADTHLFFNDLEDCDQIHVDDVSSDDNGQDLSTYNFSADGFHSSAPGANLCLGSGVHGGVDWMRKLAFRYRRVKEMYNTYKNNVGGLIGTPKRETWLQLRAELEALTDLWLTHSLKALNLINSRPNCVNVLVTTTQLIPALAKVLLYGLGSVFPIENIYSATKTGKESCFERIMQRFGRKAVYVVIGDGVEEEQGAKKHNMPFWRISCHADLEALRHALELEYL
# Target sequence (Q15475 whole entry, looked up): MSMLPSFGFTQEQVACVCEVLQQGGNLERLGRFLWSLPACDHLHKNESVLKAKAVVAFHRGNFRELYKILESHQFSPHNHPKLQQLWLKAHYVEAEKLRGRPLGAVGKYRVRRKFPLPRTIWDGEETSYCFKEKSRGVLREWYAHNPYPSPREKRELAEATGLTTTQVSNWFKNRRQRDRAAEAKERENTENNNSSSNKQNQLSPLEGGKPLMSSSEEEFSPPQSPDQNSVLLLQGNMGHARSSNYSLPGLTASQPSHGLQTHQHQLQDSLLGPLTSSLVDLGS
#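 AlphaScreen luminescence read after one hour at 37 °C in darkness. Pin-transferred compounds met GST-Six1 and His-Eya2 protein (5X stock 250 nM/500 nM) plus glutathione donor and Ni-chelate acceptor beads (5X, 50 ug/mL).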
# PKM2 activator: activators of human pyruvate kinase M2; purified PKM2, Kinase-Glo ATP luminescence, activation; response scale: 0% is enzyme alone, no compound; Potency, µM (highest dose often 57.5 µM), for the others: top-dose activation, usual class: activators; 0.34% of 260,000 active; note: potency is the fitted concentration of half-maximal effect; nearly all actives have a fitted effect of over 55% in size
#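 Purified hPK-M2 (>95%) run at intermediate activity with 0.1 mM ADP and 0.5 mM PEP in 50 mM imidazole pH 7.2, KCl, MgCl2; 1 h room temperature. ATP formed read by Kinase-Glo luminescence; normalized to uninhibited and no-enzyme controls.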
# * hit, by the source's call; ? = inconclusive; . = no result shown; [ ] = another dose, or the depositor's remark. Only some compounds are listed: those with a hit (about 5.6% of all), similar ones and a draw of the others. Unless noted, calls come from the whole dose curve; as a rule, active = well fitted curve in the direction sought with a large enough effect; inconclusive = small, poorly fitted or top-dose-only effect, or another doubt; inactive = no such curve, though single readings can be large; an effect the other way counts as inactive or inconclusive. % is set by controls: 0 for no effect and ±100 for the full control effect.
SMILES,Gal4-VP16 FLuc,CtBP-E1A blk,RORgamma inh,Six1-Eya2 blk,PKM2 activator
CC(=O)NC12CC3CC(C1)CC(C(=O)N1CCN(S(=O)(=O)c4ccccc4C#N)CC1)(C3)C2,.,5,.,7,.
O=C(COc1ccccc1)Nc1cccc(-c2nc3cc4ccccc4cc3[nH]2)c1,2µM*,12,1µM*,7,-13%
Cc1nc(-c2coc3c(O)c(O)ccc3c2=O)cs1,-6%,.,4%,.,.
O=C(O)/C=C/C(=O)NNC(=O)c1ccccc1Br,-16%,7,11µM*,4,-6%
CN(C)c1ccc(/C=N/NC(=O)c2ccc(NC(=O)c3ccccc3)cc2)cc1,1%,-4,30%,4,0%
COCCNc1ncnc2c1ncn2[C@H]1CN(Cc2ccco2)C[C@@H](CO)O1,.,5,.,-1,.
CC(/C=N/Nc1nc(C)cc(=O)[nH]1)=C\c1ccccc1,?,-4,-2%,11,-5%
O=C(Nc1nnc(-c2ccco2)o1)c1ccc(S(=O)(=O)N2CCCCC2)cc1,.,0,.,-13,.
O=S(=O)(NCc1ccccn1)C(F)(F)F,?,-10,1.4µM*,-5,-5%
Cc1oc(-c2ccc(Cl)cc2)cc1C(=O)O,?,6,14µM*,-6,-7%
O=C(NNc1ccccc1)/C(=C\c1cccnc1)NC(=O)c1ccccc1,8%,.,15%,4,1%
O=C(NCC1CCCO1)c1cc2cc(Cl)ccc2[nH]1 (stereo not drawn),.,0,.,15,3%
CC(C)CCNC(=O)CN(C(=O)CCC(=O)Nc1nccs1)C1CCCCC1,?,2,24%,5,-5%
S=C(NCCc1cccc(Cl)c1)NC1CCCCC1,5.6µM*,0,4.5µM*,9,-1%
COc1ccccc1C(=O)NNC(=O)c1cccc(O)c1,?,.,?,3,-7%
COC(=O)N/N=C/c1cc(Br)ccc1O,?,-1,7.1µM*,-9,0%
COc1cc(Br)c(/C=C/c2ccc3cccc(O)c3n2)cc1OC,3.2µM*,.,2.8µM*,0,.
CN(C)c1ccc(C=C2C=Cc3ccccc32)cc1,.,-4,.,-71*,.
O=Nc1c(-c2ccccc2)[nH]n(-c2ccccc2)c1=O,16µM*,-5,?,-10,0%
CN(CC(=O)NCc1ccco1)CC(=O)Nc1cc(S(C)(=O)=O)ccc1Cl,.,8,.,-5,.
CC(C)n1c2ccccc2c2cc([N+](=O)[O-])ccc21,-17%,-6,-7%,-1,2%
O=[N+]([O-])c1ccccc1/C=N/Nc1nc(N2CCCC2)nc(N2CCCC2)n1,-6%,-3,13µM*,-1,-2%
COc1ccc(CNc2ccc(Br)cc2)cc1,-18%,-10,10%,8,0%
COc1ccc(-c2nnc(C3CCN(S(=O)(=O)c4ccccc4)CC3)o2)cc1,-2%,1,?,0,0%
CCOC(=O)c1ccc(-c2ccc(/C=N/NC(=O)c3cncc(Br)c3)o2)cc1,?,7,?,-11,-1%
SMILES,Gal4-VP16 FLuc,CtBP-E1A blk,RORgamma inh,Six1-Eya2 blk,PKM2 activator
CC(O)CSc1nc2c(c(=O)[nH]c(=O)n2C)n1Cc1ccccc1Cl (stereo not drawn),13%,8,19%,6,1%[11.5 µM]
C=CCN1C(=O)c2ccc(C(=O)N(CCOC)c3c(N)n(CCCC)c(=O)[nH]c3=O)cc2C1=O,.,3,.,-2,.
COc1ccc(CCNC(=O)c2cc3c(=O)n4ccccc4nc3n(Cc3ccco3)c2=N)cc1OC,-7%,.,-18%,-9,.
COC(=O)N[C@H](c1ccccc1)C(C(C)=O)C(=O)OC (stereo partly drawn),3%,.,6%,.,.
COc1cccc(-c2nnc(Nc3nc4c(F)cccc4s3)o2)c1,3.5µM*,4,?,4,-10%
CCOc1cc(/C=N\Nc2nc(-c3ccc(C)cc3)c(NC(C)=O)s2)ccc1O,8%,?,17%,-22,?
Cc1ccc(-n2ncc3c2CC(C)(C)CC3NC(=O)CCc2cccnc2)cc1 (stereo not drawn),-1%,1,7%,7,0%
CCOc1ccc(OCc2ccc(C(=O)Nc3cccnc3)o2)cc1,-8%,-4,22%,0,-5%
CCCc1cc(=O)[nH]c(SCC(=O)Nc2cc(S(=O)(=O)N(CC)c3ccccc3)ccc2Cl)n1,.,-23,.,-11,.
CCOC(=O)[C@@H]1[C@H]2COc3ccccc3[C@@H]2N2C(=O)N(c3ccc(F)cc3)C(=O)[C@@]12C,-7%,3,13µM*,0,-1%
CC(C)c1cc(C(=O)NCCc2ccccc2)no1,0%,-13,-11%,5,-3%
Cc1nc([N+](=O)[O-])c(Br)n1CC(=O)c1ccc(Cl)cc1,?,1,10µM*,14,1%
COc1ccc(/C=N/Nc2ncc(C(F)(F)F)cc2Cl)c(OC)c1OC,7.9µM*,-10,2.8µM*,2,-5%
O=C(N/N=C/c1ccc(Br)s1)c1ccccn1,4µM*,-26,?,?,-12%
O=S(=O)(c1ccc(Br)cc1F)N1CCC(O)CC1,.,1,.,-2,.
COc1cc(SC)ccc1C(=O)Nc1ccc(OCC(=O)N2CCOCC2)cc1,11µM*,0,10µM*,-5,-1%
C1CCCNCC1,6%,.,6%,.,.
COc1ccc(N2CCN(C(=O)CN3C(=O)NC(C)(C4CC4)C3=O)CC2)cc1 (stereo not drawn),.,.,.,0,.
COc1cc(OC)cc(C(=O)N2CCN(C(=O)c3ccc(-c4ccccc4)cc3)CC2)c1,7.1µM*,-14,1.1µM*,-9,5%
O=C(NC(=S)N1CCN(c2ccccc2)CC1)c1ccccc1,1.1µM*,.,1.4µM*,.,3%
Cc1cc(SCC(=O)c2ccc(O)c(O)c2)n2nc(C)c(-c3ccccc3)c2n1,-27%,-22,-23%,-12,8%
CC1CCN(C(=O)Cn2c3ccccc3c3nc4n(c(=O)c32)CCS4)CC1,-6%,.,2%,-4,.
CC(=O)NC(=C(Cl)Cl)S(=O)(=O)c1ccccc1,?,-14,13µM*,5,2%
c1csc(-c2nc3ccccn3c2NC2CCCCC2)c1,-16%,7,10µM*,-5,5%
O=C(N/N=C/C(Cl)=C/c1ccccc1)c1ccco1,9%,?,4%,-5,-26%
Cc1cc(C)nc(Nc2n[nH]c(-c3ccccc3C)n2)n1,-6%,10,?,-1,-1%
CC(C)C(=O)NC(c1cccs1)c1cc([N+](=O)[O-])c2cccnc2c1O (stereo not drawn),3.5µM*,-91*,3.2µM*,-97*,-1%
